The source of these data is PubChem BioAssay (NCI).

Structures are written as SMILES. “And” between values parts separate entries of the source, which are not always exact repeats. Identical values can stand only once. Compounds without any hit were thinned out: in the full panel of roughly 83,000, 20% have a hit.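 Testing used 96-well plates and a 48-hour single-concentration exposure. Example: -40 means 40% of the starting cells died.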 A number with no mark means an inactive call. The source made the active and inactive calls. Rule for the calls: active = growth percent below 10; inactive = the rest.

Some test systems named below: DU-145 prostate; K-562 leukemia; MALME-3M melanoma; MDA-MB-231 breast; RXF 393 renal; SF-268 CNS; SF-295 CNS; SF-539 CNS; UACC-257 melanoma; M14 melanoma.
Holding throughout (test): NCI-60 one-dose screen, 48 h (100 = growth as untreated, 0 = no growth, -100 = all killed)
Settings in all cases: 10 µM unless noted

For `O=c1c2c([nH]c3ccccc13)CCCC2`, the growth is 106% and 70.7% with DU-145 prostate; 95.9% and 11.3% with K-562 leukemia; 104% and 36.8% in the test on MALME-3M melanoma; 95.8% and 54.9% with MDA-MB-231 breast; 105% and 63.4% with RXF 393 renal; 98.8% and 53.2% with SF-268 CNS. Also, the growth was 95.4% and 13.1% with SF-295 CNS; 99.5% and 46% in the test on SF-539 CNS; 100% and 58.8% in the test on UACC-257 melanoma; 98.5% and 15.6% in the test on M14 melanoma.

Regarding `CCN1CCN(CC(=O)Nc2nc3ccc(NCc4ccc(C)cc4)cc3s2)CC1`, the growth is 84.3% with DU-145 prostate; -0.543% (active) with K-562 leukemia; -41.5% (active) with MALME-3M melanoma; 59.1% with MDA-MB-231 breast; 56.1% with RXF 393 renal; 73.5% in the test with SF-268 CNS. Besides, the growth in the test on SF-295 CNS is 88.2%; in the test on SF-539 CNS, 22.2%; in the test on UACC-257 melanoma it was 34%; with M14 melanoma, -44% (active).

As to `Cn1cc(-c2nonc2-c2cn(C)c3ccc(Br)cc23)c2ccccc21`, the growth in the test with DU-145 prostate was 53%; with K-562 leukemia, 13.3%; in the test with MALME-3M melanoma it was 30.2%; with MDA-MB-231 breast it was 45.5%; in the test on RXF 393 renal it was 42.4%; in the test with SF-268 CNS, 37.3%. Moreover, the growth is 16.4% in the test on SF-295 CNS, -0.366% (active) in the test with SF-539 CNS, 49.5% in the test with UACC-257 melanoma and 17.7% with M14 melanoma.

For the molecule `COc1ccc(N2CCN(S(=O)(=O)c3oc(-c4ccccc4)nc3C#N)CC2)cc1`, the growth in the test with DU-145 prostate was 104%; in the test on K-562 leukemia, 15.3%; in the test on MALME-3M melanoma, 69.6%; in the test with MDA-MB-231 breast it was 77.2%; in the test on RXF 393 renal, 66.4%; in the test on SF-268 CNS it was 102%. Also, the growth in the test with SF-295 CNS was 104%; in the test with SF-539 CNS it was 68.2%; with UACC-257 melanoma, 88%; with M14 melanoma, 47.4%.

`C=C(C)[C@@H]1CC[C@]2(C(=O)O)CC[C@]3(C)[C@H](CC[C@@H]4[C@@]5(C)CCC(N)C(C)(C)[C@@H]5CC[C@]43C)[C@@H]12` (stereo not given in full): the growth was 33.1% with DU-145 prostate; -28.2% (active) in the test with K-562 leukemia; -61.3% (active) with MALME-3M melanoma; 18.3% with MDA-MB-231 breast; 81.3% in the test on RXF 393 renal; 91.3% with SF-268 CNS. The growth with SF-295 CNS is 73.7%; with SF-539 CNS, 96.5%; in the test with UACC-257 melanoma it was 93.2%; with M14 melanoma it was 27.1%.

Turning to `C=C[C@]1(C)C=C2CC[C@@H]3C(C)(C)C(=O)CC[C@@]3(C)[C@@H]2CC1`, the growth in the test on DU-145 prostate is 108%; with K-562 leukemia, 95.3%; with MALME-3M melanoma, 1.04% (active); in the test on MDA-MB-231 breast it was 111%; in the test on RXF 393 renal, 127%; with SF-268 CNS it was 97.6%. For the same molecule, the growth is 101% in the test with SF-295 CNS, 103% in the test with SF-539 CNS, 106% in the test with UACC-257 melanoma and 103% in the test with M14 melanoma.

For `COc1ccc(-c2cc(-c3cccnc3)nc3sc4c(Cl)nnnc4c23)cc1OC`, the growth was 94.2% with DU-145 prostate; 15.8% in the test with K-562 leukemia; 107% with MALME-3M melanoma; 77.9% in the test on MDA-MB-231 breast; 104% with RXF 393 renal; 96.7% with SF-268 CNS. The growth with SF-295 CNS was 101%; in the test with SF-539 CNS, 101%; in the test with UACC-257 melanoma, 78.4%; in the test with M14 melanoma it was 88.6%.

Turning to `O=C(Nc1ncc(Cc2cccc(C(F)(F)F)c2)s1)c1ccc(-n2cnnn2)cc1`, the growth in the test with DU-145 prostate was 60.3%; with K-562 leukemia it was 21%; with MALME-3M melanoma, 62.6%; in the test on MDA-MB-231 breast, 96.9%; with RXF 393 renal, 103%; in the test with SF-268 CNS it was 55.4%. Moreover, the growth in the test on SF-295 CNS is 32.2%; with SF-539 CNS it was 47.9%; with UACC-257 melanoma it was 46.8%; in the test on M14 melanoma, 41.4%.

For `CN(C)C(=O)c1cc2cnc(Nc3ccc(-c4csc5c(=S)cc(N6CCOCC6)oc45)cc3)nc2n1C1CCCC1`, the growth was 16.9% in the test on DU-145 prostate; 10% with K-562 leukemia; 17.8% with MALME-3M melanoma; 10.2% in the test on MDA-MB-231 breast; -53.9% (active) in the test with RXF 393 renal; 11.1% in the test with SF-268 CNS. Moreover, the growth was 1.23% (active) in the test with SF-295 CNS, -24.5% (active) in the test with SF-539 CNS, 4.13% (active) in the test on UACC-257 melanoma and 7.51% (active) in the test with M14 melanoma.

For the molecule `COc1ccc(-c2cc3cnc4ccccc4c3oc2=O)cc1`, the growth with DU-145 prostate is 97.8%; with K-562 leukemia, 28.1%; in the test on MALME-3M melanoma, 97%; in the test with MDA-MB-231 breast it was 88.2%; in the test with RXF 393 renal, 86.5%; in the test on SF-268 CNS, 99.7%. Also, the growth is 96.7% in the test with SF-295 CNS, 102% in the test with SF-539 CNS, 96.4% in the test on UACC-257 melanoma and 106% with M14 melanoma.

With `O=C(CCN1CCOCC1)Nc1cccc(-n2cc(-c3ccncc3)c(-c3ccc(Cl)c(O)c3)n2)c1`, the growth in the test on DU-145 prostate was 13%; with K-562 leukemia, 20.2%; in the test on MALME-3M melanoma, 66.3%; with MDA-MB-231 breast it was 55.4%; in the test with RXF 393 renal it was 22.2%; in the test with SF-268 CNS, 37%. Besides, the growth with SF-295 CNS is 6.52% (active); in the test with SF-539 CNS, -19.7% (active); with UACC-257 melanoma it was 66.2%; with M14 melanoma, 5.06% (active).

Turning to `O=C(Nc1ncc(Cc2cccc(C(F)(F)F)c2)s1)c1ccc2c(c1)OCCO2`, the growth is 15.1% with DU-145 prostate; 8.17% (active) in the test with K-562 leukemia; 50.1% in the test with MALME-3M melanoma; 30.2% in the test on MDA-MB-231 breast; 19.6% in the test with RXF 393 renal; 38.3% with SF-268 CNS. Moreover, the growth is 8.97% (active) in the test with SF-295 CNS, -0.654% (active) in the test with SF-539 CNS, 45.5% in the test with UACC-257 melanoma and 21.6% with M14 melanoma.
